Among the data in PubChem BioAssay (NCATS) are outcome, Potency and max response values, retold here.

The nature of assay [1]: qHTS for compounds that reverse cellular toxicity of Amyloid beta (A-beta) peptide in yeast: LOPAC Validation Assay (AID 720559). The method, boiled down:
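Yeast cells expressing toxic A-beta were combined with pinned compounds in growth medium and incubated 48 hr at 30 C. Growth was read as absorbance at 600 nm and normalized to DMSO and to an equimolar FeCl3/clioquinol positive control.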
On the technique in general: In qHTS, concentration-response curves come from the screen itself.

A short description of assay [2]: qHTS for Activators of Parkin Expression: LOPAC Validation Assay (NLuc Reporter) (AID 720572). The method, boiled down: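 Neuronal line stably carrying a FLuc/NLuc coincidence reporter under the Parkin promoter, seeded 24 h, then dosed in 7-point series for 24 h at 37 C. NLuc luminescence read after FLuc; normalized to DMSO and positive control (100%).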
Assay [3] can be described thus: qHTS for Activators of Parkin Expression: LOPAC Validation Assay (FLuc Reporter) (AID 720573). The method, boiled down: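 Neuronal cell line stably carrying FLuc/NLuc coincidence reporter under Parkin promoter; cells plated 24 h, then compounds added in 7-point dose response for 24 h at 37 C. FLuc luminescence read; normalized to DMSO and positive control (100%).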

Assay [4] is described as follows: qHTS assay for small molecule agonists of the antioxidant response element (ARE) signaling pathway measured by Nrf2-dependant transcriptional activity - cell viability counter screen (AID 720653; active = well fitted curve in the direction sought with a large enough effect in the repeat runs; an effect the other way counts as inactive or inconclusive). The settings on record: ARE-bla HepG2 viability, CellTiter-Glo ATP luminescence, 16 h; hits give low values. The method, boiled down: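 ARE-bla HepG2 cells (2,000/well) rested 5 hrs at 37C/5% CO2, then exposed to compounds in DMSO for 16 hrs. Viability was read in the same wells as intracellular ATP by luminescence, 30 min at room temperature after reagent addition.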

Each structure is given as a SMILES string. Unmarked numbers belong to inactive results. Results filed as inconclusive are left out. Where a call stands in place of a potency, no number is given. Active and inactive are the calls of the source. Unless noted, calls follow the shape of the dose curve; as a rule, active = well fitted curve in the direction sought with a large enough effect; inconclusive = small, poorly fitted or top-dose-only effect, or another doubt; inactive = no such curve, though single readings can be large; an effect the other way counts as inactive or inconclusive.

`COc1cc([C@@H]2c3cc4c(cc3[C@H](O)C3COC(=O)[C@@H]32)OCO4)cc(OC)c1OC` (stereo partly drawn): in assay [1], the result was inactive. In addition, the Potency result in assay [2] and in assay [3] was “inactive” in each case.

In the case of `O=C(O)Cc1c[nH]c2ccc(O)cc12`, the compound was classed as inactive in assay [1]. Moreover, the Potency entry in assay [2] and in assay [3] was “inactive” throughout.

Regarding `CCN(CC)CCOC(=O)c1cc(Cl)c(N)cc1OC`, the compound was called inactive in assay [1]. The Potency result in assay [2] and in assay [3] was “inactive” throughout.

As for `CCN(c1nc(N)c(C(=O)N=C(N)N)nc1Cl)C(C)C`, the compound was called inactive in assay [1]. The Potency result in assay [2] and in assay [3] was “inactive” throughout.

On to `COc1ccc(C(=O)NCc2cccnc2)cc1C(=O)NCc1cccnc1`, for which, in assay [1], the compound was called inactive. Moreover, the Potency entry in assay [2] and in assay [3] was “inactive” throughout.

With `O=[N+]([O-])c1cccc2cn[nH]c12`, the compound was classed as inactive in assay [1]. Also, the Potency entry in assay [2] and in assay [3] was “inactive” throughout.

For the compound `NC1(C(=O)O)CCCCC1`, the result in assay [1] was inactive. Moreover, the Potency entry in assay [2] and in assay [3] was “inactive” throughout.

As to `O=C1Nc2ccc(I)cc2/C1=C/c1cc(Br)c(O)c(Br)c1`, the compound was called inactive in assay [1]. Besides, the Potency entry in assay [2] and in assay [3] was “inactive” each time.

As to `O=C(O)C1CCCNC1` (stereo not drawn), the call in assay [1] was inactive. In addition, the Potency entry in assay [2] and in assay [3] was “inactive” each time.

For the compound `Cn1ccnc1`, in assay [1], the compound was classed as inactive. Also, the Potency result in assay [2] and in assay [3] was “inactive” each time.

On to `Cc1nc2c(OCc3ccccc3)cccn2c1CC#N`, for which the result in assay [1] was inactive. Moreover, the Potency result in assay [2] was “inactive”.

Consider `NC[C@@H]1O[C@H](c2ccccc2)Cc2c1ccc(O)c2O`, for which, in assay [1], the compound was classed as inactive. In addition, the Potency result in assay [2] and in assay [3] was “inactive” each time.

On to `OC1(c2ccc(Cl)cc2)CCN(Cc2c[nH]c3ccccc23)CC1`, for which the result in assay [1] was inactive. The Potency entry in assay [2] and in assay [3] was “inactive” each time.

As for `CC(=O)[C@H]1CCC2C3CC=C4C[C@@H](OS(=O)(=O)O)CC[C@]4(C)C3CC[C@@]21C` (stereo partly drawn), the outcome in assay [1] was inactive. Besides, the Potency entry in assay [2] and in assay [3] was “inactive” throughout.

Regarding `Nc1ncnc2c1c(-c1ccc(Oc3ccccc3)cc1)cn2C1CCCC1`, the call in assay [1] was inactive. Besides, the Potency result in assay [2] was “inactive”.

In the case of `O=C(O)C1CCNCC1`, the compound was classed as inactive in assay [1]. In addition, the Potency result in assay [2] and in assay [3] was “inactive” throughout.

On to `COC(=O)C1=C(C)NC(C)=C([N+](=O)[O-])C1c1ccccc1C(F)(F)F` (stereo not drawn), for which the outcome in assay [1] was inactive. In addition, the Potency entry in assay [2] and in assay [3] was “inactive” throughout.

With `CCCCCCC(=O)OC1CC(C)(C)NC(C)(C)C1`, the compound was called inactive in assay [1]. Further, in assay [2], the Potency entry was “inactive”.

As to `CCCN(CCc1ccccc1)C1CCc2c(O)cccc2C1` (stereo not drawn), in assay [1], the result was inactive. Also, the Potency result in assay [2] and in assay [3] was “inactive” throughout.

On to `N[C@@H](Cc1c[nH]c2ccccc12)C(=O)O`, for which, in assay [1], the compound was classed as inactive. For the same compound, the Potency entry in assay [2] and in assay [3] was “inactive” throughout.

On to `O=C(O)C1=CC(=C(c2ccc(O)c(C(=O)O)c2)c2ccc(O)c(C(=O)O)c2)C=CC1=O`, for which, in assay [1], the outcome was inactive. Moreover, the Potency result in assay [2] and in assay [3] was “inactive” each time.

On to `C[C@]12C=CC(=O)C=C1CC[C@@H]1C2=CC[C@]2(C)[C@@H](C(=O)CN3CCN(c4cc(N5CCCC5)nc(N5CCCC5)n4)CC3)CC[C@@H]12`, for which the result in assay [1] was inactive. For the same compound, in assay [2], the Potency entry is “inactive”.

Regarding `COc1ccc(-c2cc3ncc(C)n3c(Nc3ncccc3C(N)=O)n2)cc1OC`, the compound was called inactive in assay [1]. For the same compound, in assay [2], the Potency entry is “inactive”.

Consider `O=c1cc(-c2ccccc2)[nH]c2nc(Cl)ccc12`, for which the call in assay [1] was inactive. The Potency entry in assay [2] and in assay [3] was “inactive” throughout.

Regarding `Nc1nc2c(cnn2CCc2ccccc2)c2nc(-c3ccco3)nn12`, the outcome in assay [1] was inactive. Also, the Potency entry in assay [2] is “inactive”.

`NC(N)=NC(N)=Nc1cccc(Cl)c1`: the compound was classed as inactive in assay [1]. Further, the Potency entry in assay [2] was “inactive”.

For `C=CCN1CCc2c(cc(O)c(O)c2Cl)C(c2ccccc2)C1` (stereo not drawn), the compound was classed as inactive in assay [1]. The Potency result in assay [2] and in assay [3] was “inactive” each time.

As to `Cc1nc(N=Nc2cc(S(=O)(=O)O)c3cc([N+](=O)[O-])cc(S(=O)(=O)O)c3c2)c(COP(=O)(O)O)c(C=O)c1O`, the compound was classed as inactive in assay [1]. Also, the Potency result in assay [2] and in assay [3] was “inactive” each time.

For `N#C/C(=C\c1ccc(O)c(O)c1)C(=O)NCCc1ccccc1`, the result in assay [1] was inactive. For the same compound, the Potency result in assay [2] is “inactive”.

Turning to `c1ccc2c(c1)CC(N1CCN(c3cccc4c3OCCO4)CC1)C2`, in assay [1], the call was inactive. Further, the Potency entry in assay [2] and in assay [3] was “inactive” each time.

Turning to `CCCCCCCCCC[Si](C)(C)CCC(=O)NC(Cc1ccc(C)cc1)c1ccccc1` (stereo not drawn), the call in assay [1] was inactive. The Potency entry in assay [2] and in assay [3] was “inactive” throughout.

Consider `Nc1nc2[nH]c(=O)cnc2c(=O)[nH]1`, for which the compound was called inactive in assay [1]. Further, the Potency result in assay [2] is “inactive”.

Regarding `CCCCCCCCCCCCCCSCC(=O)O`, the max response in assay [4] was 2.74%.
